# Reference: PubChem BioAssay (NCATS)
# Inconclusive results are not listed. Entries that show only a call come without a potency. Unmarked numbers belong to inactive results. Calls of active or inactive are those of the source. The call rests on the fitted dose curve; in most records, active means well fitted inhibition curve with a large enough effect; inconclusive means small, poorly fitted or top-dose-only effect; inactive means flat fitted curve, though single readings scatter.
# Assays:
# Assay in all cases: qHTS profiling for inhibitors of Plasmodium falciparum proliferation (AID 504749); further: nearly all actives have a fitted effect of over 60% in size
# Details in all cases: P. falciparum in erythrocytes, SYBR Green DNA, 72 h; series mostly up to 12.8 µM
# CP250 = tested on: CP250
# Outline: (§1)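 Each compound contacts P. falciparum-infected red blood cells for 72 h at 37 C; lysis buffer (Tris, EDTA, saponin, Triton X, SYBR Green I) is added and fluorescence measured next morning; values normalized to controls.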
# CP252 = tested on: CP252
# Outline: as §1
# CP256 = tested on: CP256
# Outline: as §1
# CP262 = tested on: CP262
# Outline: as §1
# CP265 = tested on: CP265
# Outline: as §1
# CP268 = tested on: CP268
# Outline: as §1
# CP269 = tested on: CP269
# Outline: as §1
# CP286 = tested on: CP286
# Outline: as §1
# CP291 = tested on: CP291
# Outline: as §1
# CP305 = tested on: CP305
# Outline: as §1
# CP315 = tested on: CP315
# Outline: as §1
# CP325 = tested on: CP325
# Outline: as §1
# CP329 = tested on: CP329
# Outline: as §1
# CP335 = tested on: CP335
# Outline: as §1
# DFO2036 = tested on: DFO2036
# Outline: as §1
# DIV14 = tested on: DIV14
# Outline: as §1
# DIV17 = tested on: DIV17
# Outline: as §1
# DIV30 = tested on: DIV30
# Outline: as §1
# ECU = tested on: ECU
# Outline: as §1
# FAB9 = tested on: FAB9
# Outline: as §1
# HB3 = tested on: HB3
# Outline: as §1
# ICS = tested on: ICS
# Outline: as §1
# JCK = tested on: JCK
# Outline: as §1
# N140 = tested on: N140
# Outline: as §1
# P94_40 = tested on: P94_40
# Outline: as §1
# PAD = tested on: PAD
# Outline: as §1
# PC15 = tested on: PC15
# Outline: as §1
# PC49 = tested on: PC49
# Outline: as §1
# SC27B = tested on: SC27B
# Outline: as §1
# TAB109 = tested on: TAB109
# Outline: as §1
# TAB113 = tested on: TAB113
# Outline: as §1
# TAB165 = tested on: TAB165
# Outline: as §1
# W2 = tested on: W2
# Outline: as §1
# Potency means the concentration at half of the fitted maximal effect.
structure (smiles),measurement,setting,value
CN(C)CCOC(=O)[C@@H](c1ccccc1)C1(O)CCCC1,Potency,CP250,inactive
same,Potency,CP252,inactive
same,Potency,CP256,inactive
same,Potency,CP262,inactive
same,Potency,CP265,inactive
same,Potency,CP268,inactive
same,Potency,CP269,inactive
same,Potency,CP286,inactive
same,Potency,CP291,inactive
same,Potency,CP305,inactive
same,Potency,CP315,inactive
same,Potency,CP325,inactive
same,Potency,CP329,inactive
same,Potency,CP335,inactive
same,Potency,DFO2036,inactive
same,Potency,DIV14,inactive
same,Potency,DIV17,inactive
same,Potency,DIV30,inactive
same,Potency,ECU,inactive
same,Potency,FAB9,inactive
same,Potency,HB3,inactive
same,Potency,ICS,inactive
same,Potency,JCK,inactive
same,Potency,N140,inactive
same,Potency,P94_40,inactive
same,Potency,PAD,inactive
same,Potency,PC15,inactive
same,Potency,PC49,inactive
same,Potency,SC27B,inactive
same,Potency,TAB109,inactive
same,Potency,TAB113,inactive
same,Potency,TAB165,inactive
same,Potency,W2,8.49 µM (active)
